Measured values published in PubChem BioAssay (NCI).
About 83,000 compounds went through this panel and 20% of them were active in at least one assay; those are over-represented in the sample as a whole.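 The test compound was applied at a single concentration to cells in 96-well plates for 48 hours, and percent growth was recorded.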 Values without a mark were called inactive. Activity calls are given as the source filed them. Rule for the calls: active = growth percent below 10; inactive = the rest.

Columns and labels:
Experiment in all cases: NCI-60 one-dose screen, 48 h (100 = growth as untreated, 0 = no growth, -100 = all killed)
Conditions in all cases: 10 µM unless noted
DU-145 prostate = test system: DU-145 prostate
K-562 leukemia = test system: K-562 leukemia
MALME-3M melanoma = test system: MALME-3M melanoma
MDA-MB-231 breast = test system: MDA-MB-231 breast
RXF 393 renal = test system: RXF 393 renal
SF-268 CNS = test system: SF-268 CNS
SF-295 CNS = test system: SF-295 CNS
SF-539 CNS = test system: SF-539 CNS
UACC-257 melanoma = test system: UACC-257 melanoma
M14 melanoma = test system: M14 melanoma
HCT-15 colon = test system: HCT-15 colon
HT29 colon = test system: HT29 colon
SNB-75 CNS = test system: SNB-75 CNS
SNB-19 CNS = test system: SNB-19 CNS
U251 CNS = test system: U251 CNS
PC-3 prostate = test system: PC-3 prostate
UACC-62 melanoma = test system: UACC-62 melanoma
LOX IMVI melanoma = test system: LOX IMVI melanoma
SK-MEL-28 melanoma = test system: SK-MEL-28 melanoma
SK-MEL-5 melanoma = test system: SK-MEL-5 melanoma

Row | SMILES | growth (DU-145 prostate) | growth (K-562 leukemia) | growth (MALME-3M melanoma) | growth (MDA-MB-231 breast) | growth (RXF 393 renal) | growth (SF-268 CNS) | growth (SF-295 CNS) | growth (SF-539 CNS) | growth (UACC-257 melanoma) [%] | growth (M14 melanoma) | growth (HCT-15 colon) | growth (HT29 colon) | growth (SNB-75 CNS) | growth (SNB-19 CNS) | growth (U251 CNS) | growth (PC-3 prostate) [%] | growth (UACC-62 melanoma) | growth (LOX IMVI melanoma) | growth (SK-MEL-28 melanoma) | growth (SK-MEL-5 melanoma)
1 | CCCCNC(=O)Oc1ccc(/C(=C(/C)Cc2ccc(OC)cc2)c2ccc(OCCN3CCCCC3)cc2)cc1 | 92.1% | -14.1% (active) | 79.1% | 87.6% | 71.5% | 81.2% | 86.8% | 80.4% | 99.2 | 31% | 32.3% | 2.86% (active) | 64.8% | 77.1% | 54.7% | 59 | 67.7% | 70.4% | 78.2% | 
2 | O=[N+]([O-])c1ccc(-c2cn3nc(-c4c[nH]c5ccccc45)sc3n2)cc1 | 110% | 84.1% | 89.5% | 94% | 108% | 108% | 102% | 105% | 95.3 | 97% | 86% | 95.3% | 96.4% | 93.4% | 96.9% | 93.7 | 84.2% | 94.7% | 111% | 
3 | CN1CCN(C(=O)C(C)(C)c2ccc(C(=O)Nc3cn4cc(-c5ccncc5)ccc4n3)cc2)CC1 | 16.1% | 10.2% | -11.9% (active) | 21.1% | -61.1% (active) | 9.95% (active) | 8.85% (active) | -1.81% (active) | 13 | 13.1% | 2.11% (active) | 6.49% (active) | -5.48% (active) | 9.14% (active) | 16% | 25.7 | -31.3% (active) | -19.9% (active) | 7.28% (active) | -98.2% (active)
4 | C[n+]1ccc(CCc2c[nH]c3ccccc23)cc1 | 111% | 102% | 76.1% | 92.7% | 118% | 94.4% | 94.5% | 95.7% | 104 | 95.1% | 99.7% | 88.8% | 74.6% | 102% | 95.2% | 84 | 101% | 94.6% | 100% | 
5 | Cc1ccc(S(=O)(=O)c2nc(-c3ccccc3)oc2Sc2nc3ccccc3s2)cc1 | 100% | 42.9% | 66.4% | 75.3% | 77.3% | 58.3% | 92.1% | 93.3% | 101 | 13.4% | 44.8% | 94.2% | 70.8% | 100% | 90.5% | 97.2 | 80.3% | 24.6% | 109% | 
6 | COc1ccc(/C=C/C(=O)c2cc3c(N)c(C(=O)Nc4cccc(Cl)c4C)sc3nc2C)cc1 | 7.29% (active) | 13% | 45.8% | -12.3% (active) | -17.3% (active) | 11.7% | 13.1% | -40.6% (active) | 63 | -6.38% (active) | 5.62% (active) | -2.08% (active) | 21.3% | 5.32% (active) | -20% (active) | 22.7 | 26.9% | -44.6% (active) | 43.7% | 
7 | CCn1c(-c2cc3c([nH]c4ccccc43)c(-c3cccc(O)c3)n2)n[nH]c1=S | 62.3% | 14.3% | 51% | 46.9% | 8.59% (active) | 48.3% | 36.8% | 30% | 41 | 18.1% | 50.2% | -19.4% (active) | 22.2% | 62.6% | 23.8% | 34.1 | 43.6% | 32.5% | 53.6% | 
8 | Cc1cccc[n+]1C1c2ccccc2-c2ccccc21 | 110% | 86.6% | 99.3% | 98.5% | 102% | 94.4% | 99.1% | 92.7% | 90.3 | 93.7% | 109% | 79.2% | 94.1% | 89.7% |  | 67.6 | 92.3% | 97.8% | 102% | 94.5%
